Among all 5,500 compounds or so, about 2,000 (36%) were called active. Inconclusive results (about 18%) are left out. Rule as the data show it: active = normalized growth mostly below about 0.91 (no sharp cut-off); inconclusive = no clear call, values can overlap the other calls; inactive = mostly above about 0.92. This is one part of the list.
Experiment: chemical genetic growth profiling, strain panel (AID 1159580);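 also: tested at 20 µM; growth read once vehicle control cultures reached saturation at 30 °C; 1 = growth at the plate median or of vehicle wells; lower values mean less growth of the strain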
Settings: S. cerevisiae deletion strains, growth OD

Measured: normalized growth

CC[C@H](CO)Nc1nc(NCc2ccccc2)c2ncn(C(C)C)c2n1
inactive: locus YAL013W, strain DEP1, hits give low values 1.01 | locus YAL040C, strain CLN3, hits give low values 0.992 | locus YCL061C, strain MRC1 (second series), hits give low values 1 | locus YDR150W, strain NUM1, hits give low values 0.992 | locus YDR363W, strain ESC2, hits give low values 0.991 | locus YER002W, strain NOP16, hits give low values 1.03 | locus YGR078C, strain PAC10, hits give low values 0.995 | locus YGR229C, strain SMI1, hits give low values 1.04 | locus YMR307W, strain GAS1, hits give low values 0.967 | locus YNL128W, strain TEP1, hits give low values 1.03 | locus YNL153C, strain GIM3, hits give low values 1 | locus YNL175C, strain NOP13, hits give low values 1 | locus YNL197C, strain WHI3, hits give low values 1 | locus YNL224C, strain SQS1, hits give low values 1.01 | locus YNL322C, strain KRE1, hits give low values 1.02 | locus YOR083W, strain WHI5 (second series), hits give low values 1.01 | locus YPL241C, strain CIN2, hits give low values 0.997

Source: PubChem BioAssay AID1159580 (chemical genetic matrix, 2015)
